Screening data as filed in PubChem BioAssay.
This is a sample that favours compounds with a hit; in the whole collection about 0.37% have one here.
Rac1 act GTP bind: alters GTP binding to activated mutant human Rac1 | percent activity (GTP binding), % at 10 µM | GST-Rac1 activated beads, fluorescent GTP binding, flow cytometry; actives lie on both sides; 100% means binding = to untreated wells | P63000 | 0.11% of 190,000 active | AID 764;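 active means GTP binding at least 20 percentage points away from the 100% baseline, in either direction, so actives lie on both sides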
Rac1 wt GTP bind: modulators of human Rac1 wildtype GTP binding | P63000 | GST-Rac1 beads, fluorescent GTP binding, flow cytometry; actives lie on both sides; 0 = cold GTP competed, 100 = untreated | GTP binding activity (% of control), % at 10 µM | 0.27% of 190,000 active;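 active means GTP binding activity at least 20 points away from the 100% control level, either lower or higher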
Cdc42 wt GTP: human Cdc42 wildtype GTP binding change, either direction. P60953. percent activity (GTP binding), % at 10 µM. GST-Cdc42 beads, Bodipy-GTP binding, flow cytometry; actives lie on both sides. 0.2% of 190,000 active;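 active means percent activity GTP binding at least 20 points away from the 100% baseline, either down as inhibitor or up as activator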;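 further: median bead fluorescence of bound Bodipy-FL-GTP at 100 nM; 0% = excess unlabeled GTP control and 100% = no compound control; below 100% means less GTP binding so inhibitor and above means activator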
Target sequence (P60953 whole entry, looked up): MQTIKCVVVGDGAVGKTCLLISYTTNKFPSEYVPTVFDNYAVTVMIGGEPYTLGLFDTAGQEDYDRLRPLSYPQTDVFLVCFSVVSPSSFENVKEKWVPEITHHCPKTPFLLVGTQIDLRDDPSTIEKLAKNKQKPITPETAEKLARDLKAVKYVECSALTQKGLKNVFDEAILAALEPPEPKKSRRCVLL
Rab7 wt modul: alters GTP binding to wildtype dog Rab7; GTP binding activity (percent of control), % at 10 µM; 0.055% of 190,000 active; GST-Rab7 beads, fluorescent GTP binding, flow cytometry; actives lie on both sides; untreated = 100%, excess cold GTP = 0%;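 active means fluorescent GTP binding to Rab7 beads changed by at least 20 points from the 100% baseline, either direction, mostly lower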;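 further: median green fluorescence of bound Bodipy-FL-GTP per Rab7 bead population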
Rab2 wt GTP: changes GTP binding to wildtype dog Rab2A, up or down | GST-Rab2 wt beads, Bodipy-GTP binding, flow cytometry | GTP binding activity, % at 10 µM | 0.19% of 190,000 active;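 active means GTP binding activity at least 20 points away from 100%, either lowered or raised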;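 further: 0% = beads with excess unlabeled GTP and 100% = no-compound control corrected for plate trend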
HRas wt GTP bind: changes GTP binding to wildtype human HRas | P01112 | GST-Ras wt beads, Bodipy-FL-GTP binding, flow cytometry; actives lie on both sides | GTP binding activity, % at 10 µM | 0.14% of 190,000 active | AID 759;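 active means GTP binding activity at least 20% away from the 100% baseline, either lowered as inhibitor or raised as activator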;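 further: 0% = unlabeled GTP competition control and 100% = no-compound control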
Target sequence (P01112 whole entry, looked up): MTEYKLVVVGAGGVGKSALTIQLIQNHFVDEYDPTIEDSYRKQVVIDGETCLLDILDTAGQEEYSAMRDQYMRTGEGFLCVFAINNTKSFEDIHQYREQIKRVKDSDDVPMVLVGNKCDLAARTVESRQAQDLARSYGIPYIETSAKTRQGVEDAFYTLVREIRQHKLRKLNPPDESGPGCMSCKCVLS
The depositor's hits bear a star; [ ] = another dose, or the depositor's remark.

SMILES	Rac1 act GTP bind	Rac1 wt GTP bind	Cdc42 wt GTP	Rab7 wt modul	Rab2 wt GTP	HRas wt GTP bind
CCN(CC)S(=O)(=O)c1cccc(NC(=O)CN2C(=O)c3ccc([N+](=O)[O-])cc3C2=O)c1	101.0	104.0	104.0	99.0	98.0	101.0
COc1ccc(N=C2CC(C)(C)CC(=O)/C2=C(/O)c2ccccc2)cc1	95.0	94.0	96.0	94.0	93.0	96.0
Cc1ccccc1OCCn1cc(C(=S)N2CCN(C)CC2)c2ccccc21	100.0	107.0	102.0	105.0	104.0	104.0
O=c1nc2c(O)cccn2c2c1c(=O)[nH]c1ccccc12	77.0*	61.0*	70.0*	81.0	62.0*	59.0*
O=C(CCc1nnc(Cc2c[nH]c3ccccc23)o1)NCC1CC12CCCCC2 (stereo not given)	97.0	102.0	100.0	99.0	99.0	97.0
Cc1c(C(O)CN2CCN(Cc3ccc4c(c3)OCO4)CC2)c2ccccc2n1C (stereo not given)	99.0	103.0	100.0	99.0	99.0	100.0
Cc1cccn2cc(-c3ccc(Cl)cc3)nc12	93.0	93.0	91.0	93.0	93.0	91.0
Cc1noc(C)c1S(=O)(=O)N1CCCC(C(=O)c2cccc(OC(C)C)c2)C1 (stereo not given)	97.0	104.0	95.0	105.0	100.0	102.0
CC(C)(c1ccccc1)c1ccc(OCC(O)CNC2CCN(Cc3ccccc3)CC2)cc1 (stereo not given)	98.0	97.0	96.0	98.0	99.0	96.0
COc1cc(/C=N/Nc2ccc(F)cc2F)cc(OC)c1OC	97.0	101.0	98.0	99.0	97.0	99.0
CNc1ncc(C(=O)c2ccccc2)s1	99.0	101.0	101.0	99.0	99.0	102.0
Cc1nc2nc(SCC(=O)NCCN3CCOCC3)nn2c(C)c1Cc1ccccc1	100.0	103.0	99.0	100.0	100.0	100.0
Cc1noc(C)c1COc1ccc(C(=O)OCC(=O)NCc2ccccc2Cl)cc1	98.0	102.0	100.0	104.0	96.0	99.0
Clc1ccc(-c2ccc(/C=N/Nc3nncc(-c4ccccc4)n3)o2)cc1	94.0	94.0	98.0	92.0	96.0	96.0
O=C(O)c1ccc(NS(=O)(=O)c2ccc3c(c2)C(=O)c2ccccc2C3=O)cc1	83.0	72.0*	80.0	88.0	81.0	83.0
O=C(CCC(=O)N(CC(=O)NC1CCCC1)C1CCCCC1)Nc1ccccn1	97.0	100.0	99.0	104.0	100.0	101.0
Cc1sc2nc3c(SC(C)C(=O)O)cc(C(=O)c4ccccc4O)cn3c(=O)c2c1C (stereo not given)	86.0	75.0*	83.0	89.0	85.0	87.0
COc1cc(/C=N/NC(=O)c2cnn3c(C)cc(-c4ccccc4)nc23)ccc1O	89.0	89.0	89.0	94.0	89.0	96.0
COc1c(C)cccc1C(=O)NC(=S)Nc1ccc2c(c1)Cc1ccccc1-2	74.0*	77.0*	77.0*	83.0	75.0*	83.0
COc1ccccc1OCCn1cc(C#N)c2ccccc21	97.0	107.0	103.0	97.0	103.0	100.0
CCc1cc(C(=O)N2CCCC(CNS(=O)(=O)c3cccs3)C2)n(C)n1 (stereo not given)	95.0	97.0	95.0	96.0	95.0	95.0
O=[N+]([O-])c1ccc(OCc2cnc(Cl)s2)c([N+](=O)[O-])c1	97.0	95.0	93.0	99.0	100.0	95.0
Oc1ccc(NC(=S)N=Nc2c(O)[nH]c3ccccc23)cc1	86.0	70.0*	71.0*	101.0	75.0*	77.0*
CC(=O)Nc1ccc(N(C(=O)c2ccco2)C(C(=O)NC2CCCC2)c2ccc(N3CCOCC3)cc2)cc1 (stereo not given)	98.0	98.0	97.0	103.0	100.0	99.0
CSc1nsc(SCC(=O)N2CCCCC2)n1	100.0	107.0	102.0	102.0	101.0	99.0
SMILES	Rac1 act GTP bind	Rac1 wt GTP bind	Cdc42 wt GTP	Rab7 wt modul	Rab2 wt GTP	HRas wt GTP bind
O=C(Nc1ccc(S(=O)(=O)N2CCCc3ccccc32)cc1)C1CCCO1 (stereo not given)	102.0	120.0*[activator]	117.0	103.0	111.0	110.0
C/C(=N\NC(=O)c1c[nH]c2ccccc12)c1ccc(C)o1	92.0	79.0*	84.0	92.0	85.0	84.0
O=C(CCCCCNc1nc(=S)[nH]c2ccccc12)NCCc1ccc(Cl)cc1	92.0	87.0	91.0	101.0	90.0	92.0
O=C1c2ccccc2C(=O)N1CCCCN(C(=O)c1cc2ccccc2oc1=O)c1ccc(Cl)cc1	53.0*	50.0*	43.0*	29.0*	46.0*	51.0*
O=C(O)COc1ccccc1/C=N/Nc1ccc(S(=O)(=O)Nc2ccc(Cl)cc2)cc1[N+](=O)[O-]	80.0	84.0	79.0*	94.0	84.0	87.0
CNc1ncc(C(=O)c2ccc(Br)cc2)s1	106.0	121.0*[activator]	106.0	100.0	99.0	101.0
COc1ccc(-c2nnc(S/C(=C/c3ccc(Cl)cc3)C(=O)O)o2)cc1	73.0*	81.0	74.0*	85.0	75.0*	83.0
CC(C)NC(=O)C12CC3CC(C1)CC(n1cnc(Cl)n1)(C3)C2	105.0	121.0*[activator]	111.0	105.0	107.0	106.0
COc1cc(/C=N/NC(=O)Nc2cccc3nsnc23)cc(OC)c1OC	75.0*	76.0*	56.0*	80.0	59.0*	58.0*
Cc1nn(-c2ccc(F)cc2)c(Cl)c1/C=C(\CCC(=O)O)c1nc2ccccc2s1	65.0*	72.0*	68.0*	79.0*	76.0*	80.0
CN(/N=C/C=C/c1ccccc1)C1=NS(=O)(=O)c2ccccc21	81.0	65.0*	74.0*	86.0	72.0*	68.0*
OCCC1CN(Cc2ccccc2O)CCN1CCc1ccccc1 (stereo not given)	13.0*	12.0*	16.0*	10.0*	16.0*	18.0*
COc1cc(/C=C2/C(C)=C(C#N)c3nc(N)c(C#N)c(C)c32)ccc1OCC(=O)O	80.0	87.0	80.0	87.0	81.0	85.0
CCCC1CC(C)(C(=O)CSc2n[nH]c(-c3ccccc3)n2)OC1=O (stereo not given)	102.0	109.0	107.0	101.0	103.0	104.0
CC1(C)Cc2c(sc3c2C2=NCCN2C=N3)CS1	104.0	123.0*[activator]	113.0	104.0	107.0	106.0
C=CC#CC[N+]1(CC#Cc2ccccc2)CCOCC1	116.0	128.0*[activator]	107.0	101.0	100.0	106.0
CC1=C(C#N)c2nc(N)c(C#N)c(C)c2/C1=C\c1ccc(-c2ccccc2C(=O)O)o1	81.0	75.0*	78.0*	88.0	76.0*	81.0
O=C(O)c1cccc(NC(=S)N/N=C/c2ccccc2OCc2ccc(Br)cc2)c1	94.0	94.0	89.0	98.0	93.0	97.0
CC(=O)Nc1ccc(NC(=O)CSc2nnc3ccc(-c4ccc(F)cc4)nn23)cc1	97.0	101.0	99.0	98.0	99.0	99.0
